RECQ1 inh: inhibitors of human RECQ1 DNA helicase; actives 0.54% (n = 240,000); Potency, µM (doses to about 57.3 µM), most hits filed as inhibitors; RECQ1 DNA unwinding, red fluorescence kinetic read; further: nearly all actives have a fitted effect of over 30% in size
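RECQ1T1 50 nM; forked duplex (20 bp + 30-nt ss tails) 200 nM, ATP 2 mM final; pH 8.0, 2 mM MgCl2, 2.5 ug/ml poly(dI-dC); 15 min compound preincubation; discontinuous kinetic read over 2 h at RT.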
BLM helicase inh: Bloom syndrome helicase (human) inhibition; P54132; recombinant BLM DNA unwinding, fluorescence dequenching; Potency, µM (series often up to 56.1 µM), actives largely listed as inhibitors; actives 0.2% (n = 350,000); AID 2528; further: nearly all actives have a fitted effect of over 35% in size
JMJD2E inh: inhibitors of human JMJD2E histone demethylase; actives 1.6% (n = 230,000); AID 2147; Potency, µM (titrated, usually from 57.1 µM), hits mostly inhibitors; JMJD2E catalytic domain, FDH-coupled NADH fluorescence (FDH is formaldehyde dehydrogenase); B2RXH2; active means well fitted inhibition curve with a large enough effect, not every such curve was filed as active; inconclusive means small, poorly fitted or top-dose-only effect, or another doubt; inactive means no such curve, though single readings can be large or run the other way; further: nearly all actives have a fitted effect of over 50% in size
Target sequence (B2RXH2 1-337 limits assumed): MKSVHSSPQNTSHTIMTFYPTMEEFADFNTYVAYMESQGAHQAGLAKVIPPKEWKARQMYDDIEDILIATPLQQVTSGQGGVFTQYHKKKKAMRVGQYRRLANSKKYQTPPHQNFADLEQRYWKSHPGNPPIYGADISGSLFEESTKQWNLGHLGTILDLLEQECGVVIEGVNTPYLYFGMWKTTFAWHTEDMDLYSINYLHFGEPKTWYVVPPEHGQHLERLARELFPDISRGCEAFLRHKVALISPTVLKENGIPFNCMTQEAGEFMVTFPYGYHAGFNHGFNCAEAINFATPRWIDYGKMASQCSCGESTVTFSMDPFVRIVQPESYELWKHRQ
L3MBTL1 block: blocks human L3MBTL1; Q9Y468; Potency, µM (series often up to 57.1 µM), most hits filed as inhibitors; actives 0.66% (n = 230,000); AID 485360; AlphaScreen L3MBTL1–H3K9me1 peptide binding; further: nearly all actives have a fitted effect of over 60% in size
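AlphaScreen proximity signal between nickel-chelate acceptor and streptavidin donor beads (final 10 ug/mL) reports binding of 50 nM L3MBTL1 to 75 nM biotin-H3 K9me1 peptide; complex incubated with compounds 30 min at room temperature; cefsulodin titration as control.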
APEX1 inh: inhibitors of human APE1 endonuclease. P27695. recombinant APE1, TAMRA/BHQ-2 abasic DNA cleavage fluorescence. Potency, µM (doses to about 65.8 µM), hits mostly inhibitors. actives 0.35% (n = 350,000). AID 2517; further: nearly all actives have a fitted effect of over 55% in size
Target sequence (P27695 whole entry, looked up): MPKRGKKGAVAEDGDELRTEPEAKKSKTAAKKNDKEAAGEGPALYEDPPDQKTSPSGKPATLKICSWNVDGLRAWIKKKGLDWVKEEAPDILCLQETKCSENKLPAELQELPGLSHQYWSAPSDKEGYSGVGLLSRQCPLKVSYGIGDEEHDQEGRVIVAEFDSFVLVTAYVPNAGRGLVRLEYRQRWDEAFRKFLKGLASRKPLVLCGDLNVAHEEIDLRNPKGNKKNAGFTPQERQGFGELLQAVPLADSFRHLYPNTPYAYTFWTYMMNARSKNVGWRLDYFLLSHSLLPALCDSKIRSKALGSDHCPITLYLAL
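Compound pre-exposure to 0.75 nM APE1, 15 min at ambient temperature. Reaction initiated with 50 nM TAMRA/BHQ-2 THF substrate, read immediately in kinetic mode, 525 nm excitation, 598 nm emission.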
Of the large screens only hits and unclear results are named; the others gave an inactive call; ! = not active in a repeat. This excerpt belongs to a sample that is enriched for hits. Unless noted, the call rests on the fitted dose curve; in most records, active means well fitted curve in the direction sought with a large enough effect; inconclusive means small, poorly fitted or top-dose-only effect, or another doubt; inactive means no such curve, though single readings can be large; an effect the other way counts as inactive or inconclusive.

CC1CCc2c(sc(NC(=O)c3ccco3)c2C(=O)O)C1 (centres undefined)	none (no result: RECQ1 inh, JMJD2E inh, L3MBTL1 block)
O=C(O)CSc1cc(NS(=O)(=O)c2ccc(Cl)cc2)c2ccccc2c1O	BLM helicase inh 25µM (no result: RECQ1 inh, JMJD2E inh, L3MBTL1 block)
O=C(O)C1CCN(S(=O)(=O)c2cccc3nsnc23)CC1	none (no result: RECQ1 inh, JMJD2E inh, L3MBTL1 block)
COc1ccccc1NC(c1cccnc1)c1ccc2cccnc2c1O (centres undefined)	JMJD2E inh 11µM, L3MBTL1 block inconclusive
Cn1nnnc1N=N/C(=N/Nc1ccccc1)c1ccccc1	JMJD2E inh inconclusive, L3MBTL1 block 2.8µM
CC1=C(C#N)C(=O)N(C2CCS(=O)(=O)C2)C(=O)/C1=C\c1ccc(C)o1 (centres undefined)	RECQ1 inh 22µM, BLM helicase inh inconclusive, JMJD2E inh inconclusive, L3MBTL1 block 14µM, APEX1 inh 18µM
Cc1cccc(NC(=O)CN(C)S(=O)(=O)c2cccc3nsnc23)c1C	none
Cc1c(C(=O)O)cccc1-n1c(C)cc(C=O)c1C	L3MBTL1 block inconclusive, APEX1 inh inconclusive
Clc1nc(Nc2ccc(N3CCOCC3)cc2)c2ccccc2n1	JMJD2E inh inconclusive
Cn1c(=NC(=O)c2ccc(S(=O)(=O)N3CCCc4ccccc43)cc2)sc2cc(S(C)(=O)=O)ccc21	none
CC1=CC(=Nc2c(C)n(C)n(-c3ccccc3)c2=O)C=CC1=O	JMJD2E inh 1.8µM
COc1ccc(C(=O)Nc2ccnn2C2CCN(Cc3ccc4nonc4c3)CC2)cc1	APEX1 inh 5.3µM (no result: RECQ1 inh, JMJD2E inh, L3MBTL1 block)
COCCNC(=O)Cn1c(=O)n(Cc2ccc(C(=O)NCCc3ccc(OC)c(OC)c3)cc2)c(=O)c2ccccc21	none (no result: L3MBTL1 block)
O=C(/C=C/c1ccc(O)c(O)c1)O[C@H]1C[C@@](O)(C(=O)O)CC(O)C1O (some centres undefined)	JMJD2E inh 16µM (no result: L3MBTL1 block)
CCOC(=O)C1=C(C)N(c2ccccc2)C(=O)/C1=C\c1ccc(O)c(OC)c1	JMJD2E inh 4.5µM (no result: L3MBTL1 block)
S=c1[nH]nc(-c2ccccn2)n1/N=C/c1ccc(-c2ccccc2Cl)o1	none (no result: L3MBTL1 block)
O.O.O.O.O.O.O.O=S(=O)([O-])[O-].[Co+2]	RECQ1 inh 16µM, BLM helicase inh 8.9µM, APEX1 inh inconclusive (no result: JMJD2E inh, L3MBTL1 block)
Cc1cccc(N/N=C/c2ccc(O)c(O)c2O)c1	JMJD2E inh 3.2µM, L3MBTL1 block inconclusive, APEX1 inh inconclusive
CCOC(=O)C1(Cc2cccc(F)c2)CCN(Cc2ccon2)CC1	none
CC(=O)Nc1ccc2c(c1)OCCO2	none
COc1cc(C(Nc2ccccn2)c2ccc3ccc(C)nc3c2O)cc(OC)c1O (centres undefined)	JMJD2E inh 22µM
CN=c1scc(C)n1/N=C/c1cc(Br)c(O)c(OC)c1	none
Cc1nnc2ccc(-c3cccc(NC(=O)c4ccc(Br)o4)c3)nn12	none (no result: L3MBTL1 block)
CCOc1ccc(C(=O)NCC(=O)Nc2ncccc2C)cc1OCC	none (no result: RECQ1 inh, BLM helicase inh, JMJD2E inh)
CCN(CC)c1ccc(/C=N/Nc2nc3ccccc3[nH]2)c(O)c1	JMJD2E inh 16µM (no result: L3MBTL1 block)
O=C(NNC(=O)c1cc2cc3ccccc3nc2s1)c1ccc(F)cc1	APEX1 inh 6.3µM
NC(=O)Nc1ccc(Oc2c(F)c(F)c(F)c(F)c2F)cc1	none
COc1cccc(-c2nc3c(c(C)nn3-c3ccccc3)c3cc(OC)c(OC)cc23)c1	none (no result: RECQ1 inh, JMJD2E inh, L3MBTL1 block, APEX1 inh)
COCCN(CC(=O)Nc1cccc(C)c1C)C(=O)c1cc2c(s1)CCC2	APEX1 inh 15µM (no result: RECQ1 inh, BLM helicase inh, JMJD2E inh)
Cc1ccc(-c2ccc(CCC(=O)O)n2NC(=O)c2cccs2)cc1	L3MBTL1 block 40µM
O=C(O)c1ccc2c(c1)CCCN2	JMJD2E inh inconclusive
C=C1C=C(C(F)F)n2ncc(C(=O)Nc3ccccc3OCC)c2N1	none (no result: RECQ1 inh, BLM helicase inh, JMJD2E inh, L3MBTL1 block)
O=[N+]([O-])c1cccc(N/N=C/c2cccc(O)c2O)c1	JMJD2E inh 14µM, L3MBTL1 block inconclusive
Nc1ncnc2c1ncn2CCOCP(=O)(O)O	none (no result: RECQ1 inh, JMJD2E inh, L3MBTL1 block, APEX1 inh)
O=C(Cn1c(=O)n(Cc2ccco2)c(=O)c2c3c(sc21)CCCC3)Nc1ccccc1	none
COc1ccc2[nH]cc(CCNC(=O)C3CCCNC3=O)c2c1 (centres undefined)	JMJD2E inh inconclusive (no result: L3MBTL1 block)
Cc1ccc(NC(=O)CSc2nnc(-c3ccco3)c(-c3ccco3)n2)cc1	RECQ1 inh inconclusive, BLM helicase inh inconclusive, JMJD2E inh inconclusive, L3MBTL1 block 20µM, APEX1 inh inconclusive
CN(C)c1ccc(N/C=C/C(=O)c2ccc(F)cc2)cc1	JMJD2E inh 13µM
C/C(=N\NC(=O)c1cc(C)nc2ccccc12)c1ccccn1	L3MBTL1 block 28µM (no result: RECQ1 inh, BLM helicase inh, JMJD2E inh)
O=C(CSc1nc2c([nH]c3ccccc32)c(=O)n1-c1ccccc1F)Nc1cccc(C(F)(F)F)c1	none (no result: RECQ1 inh, JMJD2E inh, L3MBTL1 block, APEX1 inh)
CC1CCc2c(sc(NC(=O)/C=C/c3cccs3)c2C(=O)O)C1 (centres undefined)	APEX1 inh 12µM (no result: RECQ1 inh, JMJD2E inh, L3MBTL1 block)
CC(C)COCC(CN(Cc1ccccc1)c1ccccc1)N1CCCC1 (centres undefined)	JMJD2E inh 14µM! (no result: L3MBTL1 block)
COCCSc1ccccc1C(=O)NCc1ccc2c(c1)OCO2	none
CCCc1c(O)nc(SC2CC(=O)N(c3cc(OC)ccc3OC)C2=O)[nH]c1=O (centres undefined)	none
CCOC(=O)CN1C(=O)N[C@H](c2ccc(Br)cc2)C(C(C)=O)=C1C	APEX1 inh 32µM
C=CC(C1=CC(=O)C(OC)=CC1=O)c1ccccc1 (centres undefined)	JMJD2E inh 2.2µM (no result: L3MBTL1 block)
O=C(/C=C/c1ccc(O)c(O)c1)OC1C[C@](O)(C(=O)O)C[C@@H](O)[C@H]1O (some centres undefined)	none (no result: BLM helicase inh, JMJD2E inh, L3MBTL1 block)
c1ccc(-c2nnc(-c3ccccn3)s2)nc1	JMJD2E inh 2.8µM (no result: L3MBTL1 block)
Oc1c(C(Nc2ccccn2)c2ccccn2)ccc2cccnc12 (centres undefined)	JMJD2E inh inconclusive, L3MBTL1 block 28µM
CCN(CC)c1ccc(/C=N/NC(=O)c2ccco2)cc1	JMJD2E inh inconclusive
COc1ccc(CCn2c(=O)[nH]c3cc(C(=O)N4CCN(c5ccccc5)CC4)ccc3c2=O)cc1OC	none (no result: L3MBTL1 block)
CSc1nsc(/C=C/Nc2ccc(O)cc2C)c1C#N	RECQ1 inh inconclusive, JMJD2E inh 13µM, APEX1 inh inconclusive
COc1ccc(Sc2ccccc2CN(C)C)cc1OC	none
O=C(COC(=O)c1ccc(Cl)c(S(=O)(=O)N2CCCC2)c1)NCc1ccccc1	APEX1 inh 7.5µM (no result: RECQ1 inh, BLM helicase inh, JMJD2E inh)
COCCNC(=O)C(OC(=O)c1ccco1)c1ccccc1Cl (centres undefined)	none (no result: RECQ1 inh, JMJD2E inh, L3MBTL1 block)
O=C(CCc1ccc(S(=O)(=O)N2CCOCC2)cc1)N/N=C/c1ccc(O)c(O)c1O	JMJD2E inh 10µM, L3MBTL1 block 14µM, APEX1 inh inconclusive
